Data on one compound can be found in PubChem BioAssay (EPA / NIEHS).

Assay [1] in a line: CCTE_Shafer_MEA_dev_firing_rate_mean: CCTE's Neural Network Formation Assay for Mean Firing Rate, Shafer Lab (AID 2284031).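 Further: curve fitted for loss of firing so AC50 reflects decreased mean firing rate.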 The procedure, abridged: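 Extracellular spike frequency, AUC over DIV 5–12 recordings, in rat cortical neuron MEA cultures dosed from plating; loss direction vs DMSO.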
Assay [2] can be described thus: CCTE_Shafer_MEA_dev_per_burst_spike_percent: CCTE's Neural Network Formation Assay for Percent of Spikes in a Burst, Shafer Lab (AID 2284032).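 Further: fitted as a decrease in burst spike percentage below DMSO baseline.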 The gist of the method:
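Value is trapezoidal AUC over recordings on days 5, 7, 9 and 12 of the well-mean fraction of spikes falling in single-electrode bursts; rat cortical cultures exposed continuously from plating, treatment renewed DIV 5 and 9, fitted downward against DMSO.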

Assay [3] is described as follows: CCTE_Shafer_MEA_dev_active_electrodes_number: CCTE's Neural Network Formation Assay for Number of Active Electrodes, Shafer Lab (AID 2284040; active means hit-call score of the fitted dose curve at least 0.9, where 1 is the maximum;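 further: potency for loss of active electrodes versus DMSO so lower counts are hits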). The procedure, abridged: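 Developing rat cortical networks on MEAs, exposed DIV 0–12. Value is the AUC of active-electrode counts (≥5 spikes/min) from days 5, 7, 9, 12, relative to DMSO.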
The nature of assay [4]: CCTE_Shafer_MEA_dev_burst_rate: CCTE's Neural Network Formation Assay for Burst Rate, Shafer Lab (AID 2284042).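 Further: potency for loss of burst rate below DMSO control.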 The gist of the method:
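Cells plated, treated day 0; recorded DIV 5, 7, 9, 12; fed and re-treated DIV 5, 9. Endpoint: bursts per recording time, active-electrode well mean, trapezoidal AUC, fitted in decreasing direction against DMSO baseline.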

Assay [5] can be described thus: CCTE_Shafer_MEA_dev_per_burst_interspike_interval: CCTE's Neural Network Formation Assay for Burst Interspike Interval, Shafer Lab (AID 2284044).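 Further: potency for a decrease of within-burst interspike interval below DMSO level.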 The gist of the method:
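Primary rat cortical neurons on 48-well MEA plates, exposed from day 0 through day 12, treatment renewed at DIV 5 and 9. Within-burst interspike interval recorded days 5, 7, 9, 12, well-averaged, summarised as AUC; negative fit versus DMSO.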

A short description of assay [6]: CCTE_Shafer_MEA_dev_burst_duration_mean: CCTE's Neural Network Formation Assay for Mean Burst Duration, Shafer Lab (AID 2284045).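 Further: curve fitted for loss meaning shorter burst duration than DMSO.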 The procedure, abridged:
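Network-formation assay in primary rat cortical neurons; treatment spans twelve days of development. Mean burst duration per well is integrated by trapezoidal AUC and fitted in the loss-of-signal direction against DMSO baseline.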

Assay [7] in a line: CCTE_Shafer_MEA_dev_interburst_interval_mean: CCTE's Neural Network Formation Assay for Mean Interburst Interval, Shafer Lab (AID 2284046).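 Further: curve fitted for decrease in interburst interval relative to DMSO.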 The gist of the method: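 Developing rat cortical networks on 48-well MEAs receive compound from the day of plating. Burst intervals from each active electrode are averaged per well, and AUC over the recording days is fitted in the negative direction against DMSO.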

The nature of assay [8]: CCTE_Shafer_MEA_dev_inter_network_spike_interval_mean: CCTE's Neural Network Formation Assay for Mean Inter-network Spike Interval, Shafer Lab (AID 2284047). The gist of the method:
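Rat cortical cultures, 1.5 x 10^5 cells/well on 48-well MEA plates; continuous exposure days 0–12, medium and compound refreshed DIV 5, 9. Mean time between consecutive network-spike peaks; AUC across DIV 5/7/9/12; DMSO baseline, negative fitting direction.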

Assay [9] is described as follows: CCTE_Shafer_MEA_dev_network_spike_number: CCTE's Neural Network Formation Assay for Number of Network Spikes, Shafer Lab (AID 2284048).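 Further: synchronized bursts across electrodes counted on days 5 7 9 12 and integrated as AUC; fit as a loss of signal meaning fewer network spikes than DMSO.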 The gist of the method:
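Extracellular recordings from 16-electrode wells track network formation in rat cortical cultures under continuous treatment from plating. The endpoint is network spike number, expressed as AUC across DIV 5–12 relative to DMSO vehicle.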

Assay [10] in a line: CCTE_Shafer_MEA_dev_spike_duration_mean: CCTE's Neural Network Formation Assay for Mean Spike Duration, Shafer Lab (AID 2284051).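 Further: potency for a decrease in mean network spike duration versus DMSO.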 The procedure, abridged: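 Readout is the average length of network spikes, clustered firing across electrodes, summed over DIV 5, 7, 9 and 12 as area under the curve. Neurons from rat cortex developed networks on MEA plates under continuous 12-day exposure.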

A short description of assay [11]: CCTE_Shafer_MEA_dev_network_spike_duration_std: CCTE's Neural Network Formation Assay for Standard Deviation of Network Spike Duration, Shafer Lab (AID 2284052).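 Further: hits are decreases in network spike duration SD versus DMSO vehicle.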 The procedure, abridged:
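Read-out is the trapezoidal area-under-the-curve across recordings made on days 5, 7, 9 and 12, fitted in the negative direction against DMSO baseline. Neurons were primary rat cortical cells treated from day 0, with treatment renewed at each feed.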

Assay [12] can be described thus: CCTE_Shafer_MEA_dev_per_network_spike_spike_number_mean: CCTE's Neural Network Formation Assay for Mean Number of Spikes in a Network Spike, Shafer Lab (AID 2284053). The procedure, abridged:
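Continuous twelve-day exposure of developing rat cortical networks grown over 16 microelectrodes per well; spontaneous firing is captured at four time points, and the per-network-spike spike number is integrated over development by trapezoidal AUC.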

The nature of assay [13]: CCTE_Shafer_MEA_dev_per_network_spike_spike_percent: CCTE's Neural Network Formation Assay for Percent of Spikes in a Network Spike, Shafer Lab (AID 2284054). The procedure, abridged:
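Developing networks of rat cortical neurons are dosed at day 0 and recorded extracellularly four times up to day 12. The endpoint is the area under the curve of percent spikes in network spikes, fitted in the negative direction relative to DMSO.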

A short description of assay [14]: CCTE_Shafer_MEA_dev_LDH: CCTE's Lactate Dehydrogenase Assay for Cytotoxicity in the Neural Network Formation Assay, Shafer Lab (AID 2284068; active means hit-call score of the fitted dose curve at least 0.9, where 1 is the maximum;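 further: exposure for twelve days from plating with re-dosing on DIV 5 and 9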). The procedure, abridged: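 Cytotoxicity companion to network-formation recordings: rat cortical neurons received compound over 12 days of development, re-dosed at DIV 5 and 9 feeds. Viability was inferred from LDH enzyme activity relative to DMSO.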

Assay [15] is described as follows: CCTE_Shafer_MEA_dev_AB: CCTE's Alamar Blue Assay for Cytotoxicity in the Neural Network Formation Assay, Shafer Lab (AID 2284083; active means hit-call score of the fitted dose curve at least 0.9, where 1 is the maximum;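 further: resazurin reduction fluorescence as viability of cultured neurons; twelve days of exposure from plating with re-dosing on DIV 5 and 9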). The procedure, abridged:
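Fluorescent resazurin reduction serves as the viability read-out, with DMSO as negative control and baseline. Cells were primary rat cortical neurons grown on MEA plates and dosed from day 0 to day 12, treatment renewed on DIV 5 and 9.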
For orientation: The colour change of resazurin is a common sign of viable cells or microbes.

A short description of assay [16]: CCTE_Shafer_MEA_dev_mutual_information_norm: CCTE's Neural Network Formation Assay for Mutual Information Normalization, Shafer Lab (AID 2284091).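 Further: mutual information between electrodes summarised as area under curve across four recording days; potency is for a decrease in mutual information relative to DMSO.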 The gist of the method:
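Exposure of primary rat cortical neurons began at plating and ran to DIV 12, with full media and treatment renewal after DIV 5 and 9 recordings. Mutual information AUC (DIV 5–12) was analysed for loss versus DMSO.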

Assay [17] in a line: CCTE_Shafer_MEA_dev_correlation_coefficient_mean: CCTE's Neural Network Formation Assay for Mean Correlation Coefficient, Shafer Lab (AID 2284093).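 Further: well mean pairwise spike train correlation integrated as AUC over recording days 5 to 12; potency fitted for loss of correlation relative to DMSO vehicle wells.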 The gist of the method:
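Read-out: well-mean correlation coefficient of spike trains between electrode pairs, collapsed over four recording days as trapezoidal area-under-the-curve. Developing rat cortical neuron networks grown on MEAs received test chemical continuously from plating.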

The nature of assay [18]: IUF_NPC1b_proliferation_BrdU_72hr: Leibniz Research Institute for Environmental Medicine (IUF) 72-hour Neural Progenitor Cell Bromodeoxyuridine (BrdU) Proliferation Assay (NPC1b) (AID 2284207). The procedure, abridged:
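Neural progenitor spheres of human fetal origin are treated for three days; BrdU added for the last 16 h is quantified by luminescence ELISA, with DMSO as baseline and EGF/FGF omission as positive control.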

The nature of assay [19]: CCTE_Mundy_HCI_Cortical_Synap_Neur_Matur_NeuriteSpotCountPerNeuriteLength: CCTE's Synaptogenesis and Neurite Maturation Assay in rat cortical cells for Neurite Spot Count per Neurite Length, Mundy Lab (AID 2284210). The gist of the method: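 Neurite-associated synapse density (synaptophysin puncta per unit neurite length) is measured by fluorescence high-content imaging in rat cortical cultures treated from DIV 7 and fixed at DIV 12, with DMSO as negative control.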

Assay [20] is described as follows: CCTE_Mundy_HCI_Cortical_NOG_NeuriteCount: CCTE's Neurite Outgrowth Assay in rat cortical cells for Neurite Count, Mundy Lab (AID 2284212).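 Further: cells fixed about two days after chemical exposure began.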 The gist of the method:
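Rat cortical primary cells; compound added 2 h post-plating, 1/10 dilution of working solution. Anti-betaIII-tubulin/AF488 ICC; ArrayScan neurite count vs DMSO.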

The nature of assay [21]: CCTE_Mundy_HCI_Cortical_NOG_NeuriteLength: CCTE's Neurite Outgrowth Assay in rat cortical cells for Neurite Length, Mundy Lab (AID 2284213).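 Further: neurites imaged about 48 to 50 h after chemical exposure began.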 The procedure, abridged: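 First, rat primary cortical cells were plated and, 2 h later, given test chemical as a 1/10 dilution. Finally, βIII-tubulin immunostaining enabled automated imaging of neurite length.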
The nature of assay [22]: CCTE_Mundy_HCI_Cortical_Synap_Neur_Matur_NeuriteSpotCountPerNeuron: CCTE's Synaptogenesis and Neurite Maturation Assay in rat cortical cells for Neurite Spot Count per Neuron Count, Mundy Lab (AID 2284215). The gist of the method:
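Rat primary cortical cultures given AraC at DIV 5, dosed from DIV 7 to DIV 12 with media change. Fixed, stained for MAP2, synaptophysin and Hoechst; neurite-associated synaptophysin puncta per neuron quantified by high-content imaging versus DMSO.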

Records with an inconclusive call do not appear. Activity calls are given as the source filed them. How the source made its calls, unless noted: active means hit-call score of the fitted dose curve at least 0.9, where 1 is the maximum; inactive means score below 0.9.

`O=[As]O`: the AC50 (in general, the concentration giving half of the maximal activity seen) in assay [1] was 2.14 µM (active); in [2], 1.4 µM (active); in assay [3], 1.41 µM (active); in assay [4], 2.42 µM (active); in [5] it was 2.43 µM (active); in assay [6], 2.5 µM (active). Moreover, the AC50 in [7] is 1.69 µM (active); in assay [9] it was 1.28 µM (active); in assay [10], 1.14 µM (active); in assay [11] it was 1.08 µM (active); in assay [12], 1.14 µM (active); in [13] it was 1.14 µM (active). Besides, the AC50 in [14] is 1.09 µM (active); in assay [15] it was 1.82 µM (active); in assay [16], 1.15 µM (active); in assay [17] it was 0.996 µM (active); in [18], 2.03 µM (active); in assay [20], 3.32 µM (active). Besides, the AC50 in assay [21] was 2.48 µM (active); in [22] it was 5 µM (active). In addition, the compound was classed as inactive in assay [8] and in assay [19].
